Compound activity from PubChem BioAssay.
POLB inh: inhibitors of human DNA polymerase beta. P06746. Pol beta primer extension/strand displacement, fluorescence kinetic. Potency, µM (titrated, usually from 114 µM), without a hit: at the top dose activity change, negative = inhibition, most hits filed as inhibitors. 340,000 tested, 1.3% active; also: potency is read from the fitted curve at half-maximal effect; % is scaled to controls: 0 for no effect and ±100 for the full control effect
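Enzyme-only controls used 10 nM Pol beta; buffer lacking enzyme served as negative control. Compound preincubated 15 min, then 50 nM substrate added; 0 and 10 min reads at room temperature.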
Pol iota inh: DNA polymerase iota (human) inhibition. Pol iota fluorescent replication assay, 10 min. Potency, µM (titrated, usually from 115 µM), without a hit: at the top dose activity, negative = inhibition, most hits filed as inhibitors. 390,000 tested, 1% active. Q9UNA4; also: potency is read from the fitted curve at half-maximal effect
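Pol iota at 10 nM preincubated 15 min with compounds at room temperature; reaction started with fluorescent substrate, 50 nM final. Fluorescence read kinetically at 0 and 10 min; buffer-only wells as negative control.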
Pol kappa inh-1: inhibitors of human DNA polymerase kappa. Q9UBT6. Potency, µM (doses to about 107 µM), for inactives: at the highest dose activity, negative = inhibition, hits mostly inhibitors. 400,000 tested, 0.53% active. purified Pol kappa, fluorescent DNA synthesis assay, 10 min. AID 588579; also: potency is read from the fitted curve at half-maximal effect; % is scaled to controls: 0 for no effect and ±100 for the full control effect
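10 nM Pol kappa was preincubated with compounds for 15 min at room temperature. Reaction started with 50 nM (final) substrate. Fluorescence read kinetically at 0 and 10 min.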
Pol eta inh-1: DNA polymerase eta (human) inhibition. AID 588591. Potency, µM (titrated, usually from 114 µM), for the others: at the top dose activity change, negative = inhibition, actives largely listed as inhibitors. 390,000 tested, 1.2% active. Q9Y253. recombinant Pol eta, fluorescent DNA replication assay; also: potency is read from the fitted curve at half-maximal effect; % is scaled to controls: 0 for no effect and ±100 for the full control effect
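Fluorescent replication assay: 50 nM final substrate added after a 15 min room-temperature compound preincubation with 10 nM enzyme. Signal taken at 0 min and again at 10 min.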
L3MBTL1 block: blocks human L3MBTL1 | Q9Y468 | AlphaScreen L3MBTL1–H3K9me1 peptide binding | Potency, µM (highest dose often 57.1 µM), without a hit: at the highest dose activity, negative = inhibition, actives largely listed as inhibitors | 230,000 tested, 0.66% active; also: potency is read from the fitted curve at half-maximal effect; % is scaled to controls: 0 for no effect and ±100 for the full control effect; nearly all actives have a fitted effect of over 60% in size
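First, the protein-peptide complex forms for 30 min at room temperature (L3MBTL1 50 nM, biotinylated H3K9me1 peptide 75 nM). Next, compounds are pin-transferred and incubated 30 min. Finally, AlphaScreen beads are added and read after 30 min.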
WRN helicase inh-1: inhibitors of human WRN helicase; Q14191; WRN helicase unwinding, fluorescent forked duplex, kinetic; Potency, µM (doses to about 114 µM), without a hit: at the top dose activity change, negative = inhibition, usual class: inhibitors; 360,000 tested, 0.46% active; also: potency is read from the fitted curve at half-maximal effect; % is scaled to controls: 0 for no effect and ±100 for the full control effect; nearly all actives have a fitted effect of over 55% in size
Target sequence (Q14191 whole entry, looked up): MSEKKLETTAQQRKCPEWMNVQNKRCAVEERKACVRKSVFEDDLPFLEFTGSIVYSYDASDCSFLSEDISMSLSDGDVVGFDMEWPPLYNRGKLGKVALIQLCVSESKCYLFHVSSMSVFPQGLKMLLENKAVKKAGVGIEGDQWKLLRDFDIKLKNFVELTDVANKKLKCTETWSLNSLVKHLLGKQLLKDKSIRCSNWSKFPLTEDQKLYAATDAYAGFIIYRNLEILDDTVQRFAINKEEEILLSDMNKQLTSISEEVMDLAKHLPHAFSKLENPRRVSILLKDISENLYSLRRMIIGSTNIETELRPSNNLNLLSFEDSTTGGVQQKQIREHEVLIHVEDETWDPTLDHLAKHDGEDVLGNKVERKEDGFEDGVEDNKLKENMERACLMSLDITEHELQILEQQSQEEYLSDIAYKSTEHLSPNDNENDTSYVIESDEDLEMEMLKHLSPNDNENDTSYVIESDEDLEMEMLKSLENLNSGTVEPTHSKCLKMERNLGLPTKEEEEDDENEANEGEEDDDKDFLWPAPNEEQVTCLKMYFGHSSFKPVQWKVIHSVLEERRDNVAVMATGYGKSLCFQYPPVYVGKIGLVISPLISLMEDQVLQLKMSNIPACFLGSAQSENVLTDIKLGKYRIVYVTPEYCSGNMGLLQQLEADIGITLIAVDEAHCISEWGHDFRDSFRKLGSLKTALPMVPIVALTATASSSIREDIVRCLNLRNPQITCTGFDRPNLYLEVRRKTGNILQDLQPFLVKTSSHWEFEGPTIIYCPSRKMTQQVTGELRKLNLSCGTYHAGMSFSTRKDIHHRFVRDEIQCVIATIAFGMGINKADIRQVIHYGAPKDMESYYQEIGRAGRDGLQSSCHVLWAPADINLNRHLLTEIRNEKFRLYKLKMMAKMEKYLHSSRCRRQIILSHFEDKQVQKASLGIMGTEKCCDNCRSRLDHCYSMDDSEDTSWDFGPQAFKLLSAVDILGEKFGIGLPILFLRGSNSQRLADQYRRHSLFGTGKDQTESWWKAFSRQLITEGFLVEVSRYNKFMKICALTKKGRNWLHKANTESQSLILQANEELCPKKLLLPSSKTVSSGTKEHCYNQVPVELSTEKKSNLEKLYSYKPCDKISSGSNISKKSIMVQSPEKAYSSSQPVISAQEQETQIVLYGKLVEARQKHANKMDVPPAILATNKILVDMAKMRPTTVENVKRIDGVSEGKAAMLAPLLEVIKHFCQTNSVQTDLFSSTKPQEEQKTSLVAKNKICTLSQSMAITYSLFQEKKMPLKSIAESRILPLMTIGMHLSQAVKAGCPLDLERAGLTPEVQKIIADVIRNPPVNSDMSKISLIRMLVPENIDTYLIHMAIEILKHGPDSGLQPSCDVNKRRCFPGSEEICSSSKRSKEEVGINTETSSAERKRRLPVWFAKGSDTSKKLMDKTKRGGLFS
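Fluorescence dequenching readout, ex 525 nm/em 598 nm, kinetic mode: forked duplex DNA (100 nM final) with adjacent fluorophore and quencher unwound by WRN (20 nM final) with 2 mM ATP. Compound preincubation 15 min, room temperature.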
BAZ2B confirm: confirmation of human BAZ2B bromodomain inhibitors. AID 588809. shares compounds with Pol kappa inh-1. Potency, µM, usual class: inhibitors. AlphaScreen BAZ2B / biotin-H3K14Ac peptide displacement. 25 tested, 100% active; calls by dose curve
BAZ2B bead ctr: interferes with AlphaScreen signal in BAZ2B counterscreen; AlphaScreen biotin-His6 peptide bead counterscreen, signal decrease; 25 tested, under 10 active; AID 588859; Potency, µM (doses to about 57.1 µM), inactives show top-dose activity change, negative = inhibition, actives largely listed as inhibitors; shares compounds with Pol kappa inh-1;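 active = clear concentration-dependent signal drop in the bead assay lacking the target, so a primary-screen artifact; inconclusive = weak, partial or single-dose response; inactive = no response, so a real primary hit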
PGK validate: TbPGK inhibition, hit validation. shares compounds with Pol kappa inh-1. TbPGK coupled GAPDH assay, Kinase-Glo luminescence. Potency, µM (titrated, usually from 57.5 µM), without a hit: at the highest dose activity change, negative = inhibition, actives largely listed as inhibitors. 500 tested, 79% active. AID 686980; also: potency is read from the fitted curve at half-maximal effect; % is scaled to controls: 0 for no effect and ±100 for the full control effect; nearly all actives have a fitted effect of over 65% in size
Pol iota confirm: Confirm cherry-picked inhibitors of human polymerase iota; Pol iota primer extension, TAMRA/BHQ fluorescence; Potency, µM, actives largely listed as inhibitors; shares compounds with Pol kappa inh-1; 1,500 tested, 77% active; AID 720496; also: potency is read from the fitted curve at half-maximal effect
Pol kappa inh-2: confirmation of human DNA polymerase kappa inhibitors. shares compounds with Pol eta inh-1. purified Pol-kappa, fluorescent strand-displacement substrate. Potency, µM, usual class: inhibitors. 920 tested, 76% active. AID 720501; also: potency is read from the fitted curve at half-maximal effect
Pol eta inh-2: confirmation of human DNA polymerase eta inhibitors | shares compounds with Pol eta inh-1 | Pol eta primer extension, TAMRA/BHQ fluorescence, 10 min | Potency, µM, actives largely listed as inhibitors | 2,600 tested, 64% active | AID 720502; also: potency is read from the fitted curve at half-maximal effect
WRN helicase inh-2: WRN helicase inhibition, cherry-pick retest | shares compounds with WRN helicase inh-1 | WRN helicase DNA unwinding, fluorescence kinetic | Potency, µM (doses to about 57.1 µM), for the others: at the highest dose activity, negative = inhibition, usual class: inhibitors | 610 tested, 63% active; also: potency is read from the fitted curve at half-maximal effect; nearly all actives have a fitted effect of over 65% in size
TO displacement: DNA binding via thiazole orange displacement; 610 tested, 10% active; Potency, µM (series often up to 57.1 µM), for the others: top-dose activity change, negative = inhibition, usual class: inhibitors; thiazole orange DNA binding displacement, fluorescence; shares compounds with WRN helicase inh-1; AID 720499;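 also: drop in dye fluorescence marks compound binding to DNA; potency is read from the fitted curve at half-maximal effect; % is scaled to controls: 0 for no effect and ±100 for the full control effect; nearly all actives have a fitted effect of over 60% in size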
BLM counter: BLM helicase inhibition, WRN selectivity check; shares compounds with WRN helicase inh-1; Recombinant BLM helicase DNA unwinding, red fluorescence; Potency, µM (top dose mostly 57.1 µM), for the others: at the highest dose activity change, negative = inhibition, hits mostly inhibitors; 610 tested, 60% active; also: potency is read from the fitted curve at half-maximal effect; nearly all actives have a fitted effect of over 60% in size
Active calls of the source: *; i = inactive; ? = inconclusive; / = no result given; [ ] = another dose, or the depositor's remark. The list is not random: actives were taken first. Their share in the collection is about 2.5%. Unless noted, calls follow the shape of the dose curve; as a rule, active = well fitted curve in the direction sought with a large enough effect; inconclusive = small, poorly fitted or top-dose-only effect, or another doubt; inactive = no such curve, though single readings can be large; an effect the other way counts as inactive or inconclusive.

SMILES | POLB inh | Pol iota inh | Pol kappa inh-1 | Pol eta inh-1 | L3MBTL1 block | WRN helicase inh-1 | Pol iota confirm | Pol kappa inh-2 | Pol eta inh-2 | WRN helicase inh-2 | TO displacement | BLM counter | others
O=S(=O)(c1ccc(Cl)cc1)N1CN2CCN(C2)C1 | -12% | 3% | 4% | -5% | / | 0% | / | / | / | / | / | /
CC(C)c1ccc(C(c2c(O)c3ccccc3oc2=O)c2c(O)c3ccccc3oc2=O)cc1 | / | / | / | 22µM* | / | -15%[11.6 µM] | ? | 38* | ? | / | / | /
CCN(CCCl)c1cc(CN(C)C)cc(NC(=O)c2ccc(C(=O)Nc3cc(CN(C)C)cc(N(CC)CCCl)c3)cc2)c1 | / | 28µM* | ? | 11µM* | / | ? | 24* | 0.53* | / | 22µM* | -18% | ?
Clc1ccc(C2(Cn3cncn3)OCCO2)c(Cl)c1 | / | / | -3%[19.4 µM] | / | / | / | / | / | / | / | / | /
Oc1ccc(CC2CC3CCN2CC3)cc1O (stereo not drawn) | 17% | 7% | -15% | -3% | -2% | -37%[57.1 µM] | / | / | / | / | / | /
CCN1/C(=C/C=C/C2=[N+](CC)c3ccccc3C2(C)C)C(C)(C)c2ccccc21 | / | / | / | 32µM* | / | 4.7µM* | 38* | 67* | 67* | 22µM* | i | 22µM*
NC(=O)c1ccc(N=Cc2c(O)n(Cc3ccco3)c(=O)[nH]c2=O)cc1 | ? | 11µM* | 50µM* | 22µM* | / | 50µM* | 30* | 30* | 48* | / | / | / | PGK validate=9.2µM*
COc1cccc(OC)c1-c1nn2c(-c3n[nH]c4c3CCC4)nnc2s1 | / | 5µM* | 79µM* | / | / | / | ? | / | ? | ? | ? | ?
Cc1cc(/C=C2/C(=O)NC(=O)N(c3ccccc3)C2=O)c(C)n1-c1ccc(F)cc1 | / | ? | -18% | ? | / | -15% | / | / | / | / | / | /
COc1ccc(/C(=N/OC(C)=O)c2nccc3cc(OC)c(OC)cc23)cc1OC | 6% | 69% | -6% | 2% | / | 15% | / | / | / | / | / | /
N#CC(C#N)=NNc1ccc(S(N)(=O)=O)cc1 | -6% | 20µM* | 45µM* | 13µM* | / | 56µM* | / | ? | 67* | / | / | / | PGK validate=-18%
Cc1ccc(N2C(=O)NC(=O)/C(=C/c3ccc(-c4ccc(C(=O)O)c(Cl)c4)o3)C2=O)cc1 | 14µM* | 20µM* | -91% | 8.9µM* | / | ? | ? | / | 30* | / | / | /
O=C(NC1CC1)c1cc(-c2ccco2)nc2ccccc12 | ? | ? | 20µM* | 3.5µM* | / | 20µM* | / | / | / | 6.1µM* | ? | 0.96µM* | BAZ2B confirm=10*;BAZ2B bead ctr=?
COC(=O)C1=C(c2ccc(-c3ccccc3)c(F)c2)C[C@@H]2CC[C@H]1N2C(=O)N1CCCC1 | / | 11% | 2% | -17% | -13% | 1% | / | / | / | / | / | /
O=C(c1ccco1)N1CCC2(CC1)CN(Cc1ccncc1)C2 | / | / | 7%[60.1 µM] | / | / | / | / | / | / | / | / | /
O=C(O)c1cc([N+](=O)[O-])cc([N+](=O)[O-])c1O | / | / | 15%[60.1 µM] | / | / | / | / | / | / | / | / | /
Cn1cccc1/C=C1\C(=O)NC(=O)N(Cc2ccco2)C1=O | 14µM* | 7.9µM* | 22µM* | 10µM* | / | 40µM* | 17* | / | 17* | 19µM* | -8% | 8.6µM*
C=Cc1cc(OC)c2c(c1)c(=O)oc1c2cc(OC)c2c(O)ccc(C3OC(C)C(O)C(C)(O)C3O)c21 (stereo not drawn) | / | 2.5µM* | 4µM* | 1.4µM* | / | 10µM* | 4.7* | / | 11* | / | / | /
CN1C(=O)/C(=C/C=C/c2ccco2)C(=O)NC1=S | ? | 10µM* | 25µM* | 5.6µM* | / | 35µM* | / | / | / | 15µM* | 31% | 8.6µM* | PGK validate=5.2µM*
O=C1NC(=O)N(Cc2ccco2)C(=O)/C1=C/C=C/c1ccco1 | ? | ? | 14µM* | 4µM* | / | 20µM* | 6.7* | / | 4.8* | 11µM* | -7% | 6.1µM*
COC1C(O)C(C)OC(OC2C(Oc3cccc4c(O)c5c(=O)oc6ccc(C)c7c(=O)oc(c34)c5c67)OC(C)C(O)C2O)C1O (stereo not drawn) | / | ? | ? | 10µM* | / | ? | 21* | 4.2* | 43* | 19µM* | ? | 63%
OC[C@H]1OC(O)C[C@@H](O)[C@@H]1O (stereo partly drawn) | / | ? | 0% | -5% | 5% | -7% | / | / | / | / | / | /
Cc1cccc(N2C(=O)CC(=O)NC2=O)c1 | -1% | 7% | -7% | 12% | 32%[11.4 µM] | -11% | / | / | / | / | / | /
Oc1ccc2[nH]cc(CCCCN3CC=C(c4ccccc4)CC3)c2c1 | / | / | -3%[19.4 µM] | / | / | / | / | / | / | / | / | /
